Data reported in PubChem BioAssay (NCATS).
Unmarked numbers belong to inactive results. Records with an inconclusive call do not appear. Entries that show only a call come without a potency. Calls of active or inactive are those of the source. Calls follow the shape of the dose curve; as a rule, active = well fitted curve in the direction sought with a large enough effect; inconclusive = small, poorly fitted or top-dose-only effect, or another doubt; inactive = no such curve, though single readings can be large; an effect the other way counts as inactive or inconclusive.

Experiments:
[1] = target: Phospholipid hydroperoxide glutathione peroxidase GPX4 (Homo sapiens) (UniProt P36969); assay: Primary qHTS Assay for Inhibitors of Recombinant Selenoprotein Glutathione Peroxidase 4 (GPX4) (AID 1845192); also: series mostly up to about 50 µM; nearly all actives have a fitted effect of over 65% in size
Chain of Phospholipid hydroperoxide glutathione peroxidase GPX4 (Homo sapiens) (P36969 whole entry, looked up): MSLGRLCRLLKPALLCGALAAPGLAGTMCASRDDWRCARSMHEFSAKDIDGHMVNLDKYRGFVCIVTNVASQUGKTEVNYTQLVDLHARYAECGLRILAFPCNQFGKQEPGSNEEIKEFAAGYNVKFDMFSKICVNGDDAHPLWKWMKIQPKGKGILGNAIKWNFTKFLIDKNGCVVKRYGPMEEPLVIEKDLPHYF
Procedure, shortened: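 Steps: GPX4 plus compound, 30 min RT; add GR/GSH/NADPH master mix; start with cumene hydroperoxide; read 340/450 nm fluorescence at 0 and 15 min. Finals were 200 nM GPX4, 1 mM GSH, 0.5 mM CHP, 0.5 mM NADPH, 100 nM GR.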

[2] = target: Luciferin 4-monooxygenase (Photinus pyralis) (UniProt P08659); assay: Primary firefly luciferase (FLuc) qHTS assay for identification of artifact compounds. (AID 1845220); also: nearly all actives have a fitted effect of over 60% in size; as to activity change, negative = inhibition: series mostly up to about 54 µM
Procedure, shortened: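 Enzymatic FLuc inhibition assay: compounds pre-exposed to luciferin/ATP (10 uM each) for 15 min, then purified P. pyralis enzyme at 10 nM added. Read-out: luminescence at 5 min.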

[3] = Primary fluorescence-based thiol-reactive (MSTI) qHTS assay for identification of artifact compounds. (AID 1845221); also: nearly all actives have a fitted effect of over 65% in size; also: potency is read from the fitted curve at half-maximal effect;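 as to activity change, negative = thiol reactive: series mostly up to about 54 µM; thiol-reactive compounds lower the probe fluorescence signal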
Procedure, shortened: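 Probe: MSTI 4 uM, PBS pH 7.4, 2% DMSO. Incubation 1 h, RT, light-protected. Readout fluorescence 525/598 nm.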

[4] = tested on: Nanoluciferase (engineered Oplophorus gracilirostris luciferase); assay: Primary Nanoluciferase (NLuc) qHTS assay for identification of artifact compounds. (AID 1845222);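 also: NLuc secreted into diluted conditioned medium of S16 cells; series mostly up to about 54 µM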
Procedure, shortened: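 S16 cell supernatant NLuc, 1:55; cpds qHTS; 15 min RT dark; Nano-Glo substrate 1:100, 5 min; luminescence; Hill fit of % inhibition.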

[5] = Primary redox qHTS assay for identification of artifact compounds. (AID 1845223)
Procedure, shortened: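 Redox-cycling detection via DTT (250 uM final) oxidation coupled to Amplex Red (25 uM)/HRP (250 mU/mL) in HBSS. 15 min preincubation plus 30 min after DTT, room temperature. Ex/Em 525/598 nm; 4-parameter Hill fit against DMSO and 10 uM DA3003.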

| Structure (SMILES) | Potency [1] | Potency [2] | Potency [3] | Potency [4] | Potency [5] | activity change, negative = inhibition [2] | activity change, negative = thiol reactive [3] | activity, negative = inhibition [4] | redox activity (% of DA3003) [5] |
| --- | --- | --- | --- | --- | --- | --- | --- | --- | --- |
| CC(C)c1ccc(CO)cc1O[C@@H]1O[C@H](CO)[C@@H](O)[C@H](O)[C@H]1O | inactive | inactive | 13.1 µM (active) | inactive | inactive |  |  |  |  |
| CC1(C)CC[C@]2(C(=O)O[C@@H]3O[C@H](CO)[C@@H](O)[C@H](O)[C@H]3O)CC[C@]3(C)C(=CCC4[C@@]5(C)CC[C@H](O[C@@H]6O[C@H](C(=O)O)[C@@H](O)[C@H](O)[C@H]6O)[C@@](C)(CO)C5CC[C@]43C)C2C1 (stereo not given in full) | inactive |  |  |  |  | -3.91% [at 11.6 µM] | 129% [at 11.5 µM] | -2.6% [at 11.6 µM] | 15.6% [at 11.5 µM] |
| O=C(CC1C(=O)Nc2ccccc21)OC[C@H]1O[C@@H](OCCc2ccc(O)cc2)[C@H](O)[C@@H](O)[C@@H]1O (stereo not given in full) | inactive | inactive | 9.22 µM (active) | inactive | inactive |  |  |  |  |
| CCc1cc(CN2CC(C(=O)O)C2)sc1-c1noc(-c2ccc(Oc3ccccc3)cc2)n1 | inactive | inactive | inactive | inactive | inactive |  |  |  |  |
| CC1(CCOC2OC(CO)C(O)C(O)C2O)CCC23OC2(C1)C(O)CC1C(C)(C(=O)O)CCCC13C (stereo not given) | inactive | inactive | inactive | inactive | inactive |  |  |  |  |
| CC(=O)O[C@@H](CO[C@@H]1O[C@H](CO)[C@H](O)[C@H](O)[C@H]1O)[C@]1(C)C=C2CC[C@@H]3C(C)(C)[C@@H](O)CC[C@@]3(C)[C@@H]2CC1 | inactive | inactive | inactive | inactive | inactive |  |  |  |  |
| CCNC(=O)Nc1ccc(-c2nc3c(c(N4CCOC[C@@H]4C)n2)CCN(c2ncccn2)C3)cc1 | inactive | inactive | inactive | inactive | inactive |  |  |  |  |
